GoLoco inh red – RGS12 GoLoco-Gai1 interaction inhibition. P63096. Gai1:RGS12 GoLoco peptide FP, rhodamine, 10 min. Potency, µM (doses to about 61.6 µM), inactives show at the highest dose activity, negative = inhibition, hits mostly inhibitors. 230,000 compounds, 0.44% hits; active = well fitted inhibition curve with a large enough effect, not every such curve was filed as active; inactive = no such curve, though single readings can be large or run the other way; note: potency is the fitted concentration of half-maximal effect; nearly all actives have a fitted effect of over 30% in size
Coupling enz – inhibits coupling enzyme system, counter-screen for aldolase hits; coupling enzyme system counterscreen, AmpLite Red fluorescence; activity change, negative = inhibition, % at 58.2 µM, hits read low; 290,000 compounds, 0.67% hits; in the data active = activity change below about -30%
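Coupling enzymes only (glyceraldehyde-3-phosphate) + compound, at 57.5 uM final, 10 min RT; add substrate/coupling/AmpLite Red mix, 20 min RT; fluorescence ex 525/em 598 nm. Actives flag coupling-system interference.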
NPSR antag – antagonists of human neuropeptide S receptor cAMP signaling; Q6W5P4; CHO-NPSR cells, cAMP TR-FRET, antagonist mode; Potency, µM (highest dose often 38.3 µM), without a hit: at the highest dose activity change, negative = inhibition, hits mostly inhibitors; 220,000 compounds, 1% hits; AID 1461; active = well fitted curve in the direction sought with a large enough effect; inconclusive = small, poorly fitted or top-dose-only effect, or another doubt; inactive = no such curve, though single readings can be large; an effect the other way counts as inactive or inconclusive; note: potency is the fitted concentration of half-maximal effect; nearly all actives have a fitted effect of over 50% in size
Target sequence (Q6W5P4 whole entry, looked up): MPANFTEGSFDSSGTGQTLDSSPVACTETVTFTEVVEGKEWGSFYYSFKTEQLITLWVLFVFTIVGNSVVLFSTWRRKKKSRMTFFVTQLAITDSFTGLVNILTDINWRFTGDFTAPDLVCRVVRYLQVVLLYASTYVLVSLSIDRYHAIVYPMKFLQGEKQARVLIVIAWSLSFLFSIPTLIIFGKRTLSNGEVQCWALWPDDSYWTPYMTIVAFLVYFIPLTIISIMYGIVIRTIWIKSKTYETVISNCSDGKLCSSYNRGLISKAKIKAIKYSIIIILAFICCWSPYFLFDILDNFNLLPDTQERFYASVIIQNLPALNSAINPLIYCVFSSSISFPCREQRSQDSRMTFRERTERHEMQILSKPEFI
JMJD2E inh – inhibitors of human JMJD2E histone demethylase | B2RXH2 | JMJD2E catalytic domain, FDH-coupled NADH fluorescence (FDH is formaldehyde dehydrogenase) | Potency, µM (titrated, usually from 57.1 µM), inactives show at the top dose activity change, negative = inhibition, actives largely listed as inhibitors | 230,000 compounds, 1.6% hits;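 note: potency is the fitted concentration of half-maximal effect; 0% = wells with enzyme and -100% = buffer wells without enzyme; nearly all actives have a fitted effect of over 50% in size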
Target sequence (B2RXH2 1-337 limits assumed): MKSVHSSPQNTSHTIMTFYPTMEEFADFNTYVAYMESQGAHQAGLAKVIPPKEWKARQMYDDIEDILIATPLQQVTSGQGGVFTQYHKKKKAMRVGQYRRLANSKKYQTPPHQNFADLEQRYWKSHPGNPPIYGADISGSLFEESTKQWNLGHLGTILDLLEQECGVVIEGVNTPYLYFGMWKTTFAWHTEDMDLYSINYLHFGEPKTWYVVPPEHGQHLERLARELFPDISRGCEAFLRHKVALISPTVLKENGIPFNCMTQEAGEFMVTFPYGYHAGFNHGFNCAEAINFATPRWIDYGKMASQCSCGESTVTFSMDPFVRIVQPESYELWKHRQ
Sfp PPTase inh – inhibitors of Bacillus subtilis Sfp phosphopantetheinyl transferase; Biochemical Sfp PPTase activity, qHTS; Q9F4F7; 310,000 compounds, 3.5% hits; Potency, µM, inactives show largest response in the series, negative = inhibition, actives largely listed as inhibitors; active = well fitted curve in the direction sought with a large enough effect; inconclusive = small, poorly fitted or top-dose-only effect, or another doubt; inactive = no such curve, though single readings can be large; an effect the other way counts as inactive or inconclusive;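 note: the enzyme is Sfp with the accession as filed and its product quenches rhodamine fluorescence; potency is the fitted concentration of half-maximal effect; 0% = enzyme reaction without inhibitor and -100% = no enzyme wells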
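Fluorescence-quenching assay with 15 nM Sfp, 5 uM rhodamine-CoA and 12.5 uM BHQ-2-labelled ybbR peptide in pH 7.6 Hepes/MgCl2 buffer. Enzyme was pre-incubated with compound for 15 min at room temperature. Rate was taken from the 30-min fluorescence change (525/598 nm).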
ALDH1A1 block – ALDH1A1 (human) enzyme inhibition; P00352; Potency, µM (titrated, usually from 75.3 µM), for inactives: at the highest dose activity, negative = inhibition, hits mostly inhibitors; 220,000 compounds, 7.3% hits; Purified ALDH1A1, NADH fluorescence, propionaldehyde substrate;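 note: potency is the fitted concentration of half-maximal effect; plate controls were no enzyme wells and a reference inhibitor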
* = called active by the depositor; ? = inconclusive; nt = no result given; [ ] = dose if it differs, or a comment. The list is not random: actives were taken first. Their share in the collection is about 8.5%. Unless noted, calls come from the whole dose curve; as a rule, active = well fitted inhibition curve with a large enough effect (not every such curve was filed as active); inconclusive = small, poorly fitted or top-dose-only effect, or another doubt; inactive = no such curve, though single readings can be large or run the other way. Unless noted, % is set by controls: 0 for no effect and ±100 for the full control effect.

SMILES	GoLoco inh red	Coupling enz	NPSR antag	JMJD2E inh	Sfp PPTase inh	ALDH1A1 block
O=C(CCC1CCCN(C(=O)c2cccc(F)c2)C1)N1CCN(c2ccccn2)CC1 (stereo unspecified)	nt	nt	nt	nt	1%	nt
N#Cc1c(N)nc2c(c1-c1ccc(Br)s1)CCCC2	12%	-1	-19%	0%	5%	-5%
Cc1cc([N+](=O)[O-])nn1CC(=O)NCCCN1CCOCC1	nt	1	nt	nt	22%	nt
CCOC(=O)C1(CCCc2ccccc2)CCN(C(=O)CCN2CCCCC2=O)CC1	2%	3	8%	5%	21%	4.5µM*
CCc1cc(=O)oc2cc(C)cc(OC(=O)c3ccco3)c12	6%	3	8%[46.1 µM]	2%	8%	10µM*
COc1ccc(N=C2NN=C(c3c(C)[nH]c4ccccc34)CS2)cc1	13%	1	-18%	?	35µM*	14µM*
O=C(/C=C/c1ccccc1)NC(NC(=S)Nc1cc(Cl)ccc1Cl)C(Cl)(Cl)Cl (stereo unspecified)	-6%	1	-13%[46.1 µM]	4%	-3%	22µM*
CNc1nc(-c2ccccn2)nnc1-c1ccccc1	3%	1	-9%[46.1 µM]	?	63µM*	-2%
Cc1ccc(NC(=O)c2ccccc2N2C(=O)C3C4C=CC(C5CC45)C3C2=O)cc1C (stereo unspecified)	nt	0	nt	nt	6%	nt
Cc1ccc(NC(=S)Nc2ccc(C(C)C)cc2)cc1S(=O)(=O)N1CCCCCC1	9%	-8	-22%	3%	56µM*	18µM*
COc1ccc(CNC(=O)CN(Cc2ccco2)C(=O)CNS(=O)(=O)c2ccc(F)cc2)cc1	nt	-1	nt	nt	22%	nt
CCc1nc(SCc2ccc(F)cc2)[nH]c(=O)c1C#N	-6%	19	-10%[46.1 µM]	2%	8%	32µM*
Cc1cc2c(c(=O)o1)C1O[C@](c3ccsc3)(Cc3ccccc31)O2	nt	-5	nt	nt	1%	nt
COCc1c(C(=O)N/N=C\c2ccccn2)nnn1-c1nonc1N	nt	2	nt	nt	56µM*	nt
C=CCn1c(N)cc(=O)nc1SCC(=O)N(c1ccccc1)c1ccccc1	3%	2	9%	-2%	-1%	22µM*
COc1ccc(CNC(=O)CN(C(=O)CCC(=O)Nc2ccccn2)c2ccc(C)cc2)cc1	nt	-1	nt	nt	4%	nt
CCOC(=O)C1=C(c2ccccc2)NC(=S)NC1C (stereo unspecified)	-4%	4	2%[46.1 µM]	-2%	3%	2µM*
Cc1cccc(NC(=O)Cn2nc(-c3ccco3)ccc2=O)c1C	nt	-1	nt	nt	-13%	nt
Cc1cccc(NC(=O)c2ccccc2O)c1C	5%	-32*	11%[46.1 µM]	-4%	13%	5%
CCOC(=O)c1c(-c2ccccc2)csc1NC(=O)CCN1CCOCC1	-11%	-17	-7%	-8%	50µM*	28µM*
COc1c(O)cccc1/C=N/NC(=O)Cn1ccnc1C	4%	-2	15%	10µM*	14%	nt
CCOc1ccc(NC(=O)C2CCN(S(=O)(=O)c3ccc4c(c3)C(C)(C)C(=O)N4C)CC2)cc1	nt	2	nt	nt	9%	nt
COc1ccc(Cn2c(C)nc3ccc([N+](=O)[O-])cc3c2=O)cc1	nt	0	nt	nt	-2%	nt
CCOc1cc(S(=O)(=O)NC2CCCCCC2)ccc1F	0%	-5	-27%[46.1 µM]	-3%	19%	3.2µM*
COc1ccc(CN(CC(=O)NCc2ccc(F)cc2)C(=O)CCC(=O)Nc2nccs2)cc1	nt	1	nt	nt	2%	nt
SMILES	GoLoco inh red	Coupling enz	NPSR antag	JMJD2E inh	Sfp PPTase inh	ALDH1A1 block
CCn1c(N)c(C(=O)NCCCOC)sc1=S	-21%	-2	-21%[46.1 µM]	?	20µM*	3.2µM*
S=c1[nH]c2ccc(Cl)cc2s1	-18%	10	?	7.9µM*	-4%	1.3µM*
CCOC(=O)c1sc2nc3c(cc2c1N)COC(C)(C)C3	3%	-1	1%[46.1 µM]	?	2%	?
Cc1cc(=O)[nH]c2c(N=Nc3ccc(O)cc3)c(N)nn12	17%	2	52%	?	?	18µM*
CCOc1ccc(Cl)cc1C(c1c(C)[nH][nH]c1=O)c1c(C)[nH][nH]c1=O	nt	1	nt	nt	12%	nt
CCOC(=O)NC1(Nc2ccc(Cl)cn2)Oc2ccccc2O1	-7%	-9	-2%[46.1 µM]	25µM*	32µM*	13µM*
Cc1cccc(NC(=O)CSc2nc3[nH]ncc3c(=O)n2-c2ccccc2)c1	-2%	-1	3%	-15%	7%	4.5µM*
O=C(O)c1ccccc1C1=Nc2ccc(O)cc2Oc2cc(O)ccc21	25µM*	1	11%[46.1 µM]	6%	6%	6%
COc1ccc(CNCCc2ccc([N+](=O)[O-])cc2)c(OC)c1OC	nt	0	nt	nt	11%	nt
O=C(NCC(=O)N1CCN(c2ccccc2)CC1)c1ccco1	nt	0	nt	nt	7%	nt
CC(=O)C1=C(C)N(c2ccccc2)C(=O)C1(NS(=O)(=O)c1ccc(N)cc1)C(F)(F)F (stereo unspecified)	10%	1	-6%	6%	21%	5%
COc1ccc(/C=c2\sc3nc(=O)c(C)nn3c2=O)c(OC)c1	-4%	4	8%	-5%	0%	22µM*
CCCCNc1n[n+](C)c(-c2cccc(C)c2)s1	0%	0	-20%	-12%	-14%	nt
Cc1ccc(C(C[N+](=O)[O-])Sc2ccc(N)cc2)cc1 (stereo unspecified)	3%	3	?	-10%	5.6µM*	4µM*
CCCCC(C(=O)N/N=C/c1ccccn1)C(=O)N/N=C/c1ccccn1	4%	5	4%	-24%	35µM*	-2%
CC(C)NC(=O)c1onc(CSc2ccc(F)cc2)c1C(=O)O	10%	8	10%[46.1 µM]	-1%	-8%	?
Cn1ccnc1CN1CCCCC1C(=O)Nc1ccc(Oc2cccnc2)cc1 (stereo unspecified)	nt	-3	nt	nt	-25%	nt
C/C=C\C=C/C(=O)Nc1cccc(C2=NOC3(C2)C[C@@H](C(N)=O)N(C(=O)CCCCC)C3)c1 (stereo partly specified)	-17%	-1	13%	5%	25µM*	nt
CCCCCOc1ccc(C(=O)CCN2CCOCC2)cc1	nt	2	nt	nt	-6%	nt
c1ccc(CNc2nc(-c3ccccc3)nc3ccccc23)cc1	nt	0	nt	nt	17%	nt
CC(C)C[C@H](NC(=O)c1nc[nH]c1C(=O)NCc1ccc(CNC(=O)OC(C)(C)C)cc1)C(=O)OCc1ccccc1	nt	-8	nt	nt	6%	nt

Bioassay records as filed in PubChem.
